High-throughput results deposited in PubChem BioAssay by National Center for Advancing Translational Sciences (NCATS).
FUS suppressor: rescues growth of FUS-expressing yeast; 0.24% of 390,000 active; AID 1347120; Potency, µM (doses to about 76.6 µM), most hits filed as activators; S. cerevisiae FUS-expressing, growth rescue, OD600, 24 h;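 further: plate controls were DMSO vehicle for no effect and reference control for full effect; nearly all actives have a fitted effect of over 55% in size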
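S. cerevisiae expressing FUS from galactose induction served as the toxicity model. Growth after 24hr at 30C, read as absorbance at 600 nm, indicates suppression of toxicity; compounds dosed at several concentrations.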
Abeta rescue: restores growth of yeast expressing A-beta42 peptide; yeast expressing A-beta42, growth rescue, OD600, 48 h; response scale: 0% DMSO, 100% iron-clioquinol control; Potency, µM (highest dose often 46.1 µM), usual class: activators; 0.063% of 410,000 active; AID 1347071; further: nearly all actives have a fitted effect of over 55% in size
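Yeast growth medium received pinned compounds, then yeast cells expressing toxic A-beta were added; plates incubated at 30 C for 48 hr. Growth read as absorbance at 600 nm, normalized to DMSO and equimolar FeCl3 plus clioquinol controls.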
TDP-43 yeast inh: inhibitors of TDP-43 toxicity in yeast; Potency, µM (doses to about 46.1 µM), for inactives: at the highest dose growth rescue (activation), actives largely listed as activators; 1.8% of 410,000 active; AID 652104; TDP-43 expressing yeast growth rescue, BacTiter-Glo, 24 h; further: % of control where 0% means no effect; nearly all actives have a fitted effect of over 50% in size
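Galactose-induced TDP-43 yeast, OD600=0.02, compound pinned; 24 hr, 30 deg C; BacTiter-Glo luminescence for growth. Inhibitors of TDP-43 toxicity read as activators.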
aSyn rescue: alpha-synuclein toxicity inhibition in yeast; Yeast expressing alpha-synuclein, growth rescue, BacTiter-Glo, 24 h; Potency, µM (series often up to 46.1 µM), without a hit: top-dose growth rescue (activation), usual class: activators; 0.14% of 370,000 active; AID 652106; further: % of control where 0% means no effect; nearly all actives have a fitted effect of over 65% in size
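Galactose-induced alpha-syn yeast (OD600=0.02, raffinose-pregrown) + pinned cpd, 24 hr, 30 deg C; growth by BacTiter-Glo luminescence. Growth restoration scores as activation.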
* marks the source's active call; other numbers are inactive results; i = inactive; ? = inconclusive; . = no result given; ! = repeats disagree; [ ] = another dose, or the depositor's remark. Shown are actives, neighbours in structure and some others; about 2.1% of the full set was active somewhere. The call rests on the fitted dose curve; in most records, active means well fitted curve in the direction sought with a large enough effect; inconclusive means small, poorly fitted or top-dose-only effect, or another doubt; inactive means no such curve, though single readings can be large; an effect the other way counts as inactive or inconclusive. Potency means the concentration at half of the fitted maximal effect.

SMILES	FUS suppressor	Abeta rescue	TDP-43 yeast inh	aSyn rescue
C=C(CC1CC(O)[C@]2(C)OC3CC4OC5C[C@]6(C)O[C@]7(C)CCC8OC9C[C@]%10(C)OC%11C(C)=CC(=O)OC%11CC%10OC9C[C@@H](C)C8OC7CC6O[C@]5(C)C/C=C\C4OC3CC2O1)C(=O)O (some centres not stated)	?	i	?	8.1%
COC(=O)[C@@H]1C[C@]2(C(=O)O)c3ccccc3N(OOSc3ccccc3)[C@@H]2N1C(=O)OC	i	i	2.7%	-0.4%
Cc1ccc(NC(=O)CN2C(=O)CN=C(c3ccccc3)c3cc(Cl)ccc32)cc1	?	i	14.1µM*	?
Cc1cccc(CN2CC=C(c3noc(CCC(=O)Nc4ccc(C)c(F)c4)n3)CC2)c1	i	i	3.3%	.
Oc1ccc(Cl)cc1Cc1ccccc1	i	i	14.1µM*	-9.5%
Cc1nc(-c2cccc(CN(C)C(=O)Oc3ccc([N+](=O)[O-])cc3)c2)no1	i	i	12.6µM*	-17.8%
COC(=O)C1=C(c2ccc(F)cc2OCc2ccccc2)C[C@@H]2CC[C@H]1N2C(=O)NCc1ccc(OC)cc1	i	i	?	6.5%
O=c1c2ccccc2nc(/C=C/c2ccccc2)n1-c1ccccc1F	i	i	11.7%	.
Cc1sc2ncnc(N3CCC(C(=O)Nc4ccc(C#N)c(Cl)c4)CC3)c2c1C	i	i	24.0%	-1.1%
O=C1CC(=O)N(c2ccccc2)C(=O)N1c1ccccc1	i	i	-22.5%	-1.4%
O=C(Cc1ccccc1)OCC(=O)c1ccc(F)cc1	i	i	?	-13.7%
O=C1C(Cl)=C(N2CCCCCC2)C(=O)N1c1ccccc1	i	i	11.2µM*	1.8%
Cc1c(C(c2ccccc2Cl)c2c(O)c3ccccc3oc2=O)c(=O)n(-c2ccccc2)n1C (configuration not stated)	i	i	7.94µM*	10.6%
COC(=O)C1=C(c2ccc(-c3ccccc3)c(F)c2)C[C@@H]2CC[C@H]1N2C(=O)N1CCCC1	?	i	25.1µM*	-23.2%
C[C@]12CCC3[C@@H](CC[C@@H]4C[C@H](O)CC[C@]34C)[C@@H]1CCC2=O (some centres not stated)	i	i	?	3.1%
CC(O)(CS(=O)(=O)c1cccc(C(F)(F)F)c1)C(=O)Nc1ccc(C(F)(F)F)cc1 (configuration not stated)	i	i	-12.5%	0.9%
COC(=O)C1=C(c2ccc(F)cc2OCc2ccccc2)C[C@@H]2CC[C@H]1N2C(=O)NCc1ccc(Br)cc1	?	i	3.55µM*	11.7%
Nc1ccc(Cl)cc1C(=O)c1ccccc1Cl	i	i	20µM*	?
O=c1c2ccccc2[nH]c(=S)n1-c1cccc(C(F)(F)F)c1	i	i	6.31µM*	?
C[C@]12CCC(=O)C(O)=C1CC[C@@H]1[C@@H]2CC[C@]2(C)C(=O)CC[C@@H]12	i	i	12.6µM*	3.3%
O=C1C=CC2C3C(=O)N(c4ccccc4)C(=O)C3C1N2Cc1ccccc1 (configuration not stated)	.	i	12.6µM*	7.5%
Cc1ccc(S(=O)(=O)Nc2ccc3ncccc3c2[N+](=O)[O-])cc1	.	i	3.55µM*	-33.1%
O=C1/C(=C/c2cc([N+](=O)[O-])ccc2Cl)N2CCC1CC2	i	i	17.8µM*	3.8%
